High-throughput results from PubChem.
This is a sample that favours compounds with a hit; in the whole collection about 9.4% have one here.
ALDH1A1 inh = ALDH1A1 (human) enzyme inhibition; AID 1030; P00352; Potency, µM (top dose mostly 75.3 µM), actives largely listed as inhibitors; actives 7.3% (n = 220,000); Purified ALDH1A1, NADH fluorescence, propionaldehyde substrate; active = well fitted inhibition curve with a large enough effect, not every such curve was filed as active; inconclusive = small, poorly fitted or top-dose-only effect, or another doubt; inactive = no such curve, though single readings can be large or run the other way
IMPase Li inh = cell-permeable IMPase inhibitors with lithium potentiation; Potency, µM (top dose mostly 59.4 µM), hits mostly inhibitors; AID 1457; CHO-M1 cells, IP1 TR-FRET (IP-One), carbachol + lithium; actives 0.35% (n = 210,000);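 note: IP1 builds up when IMPase is blocked and the TR-FRET signal falls; nearly all actives have a fitted effect of over 50% in size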
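CHO-M1, 2000 cells/well, 16–30 h culture; cpd + low Li+, 30 min 37C; lysis with d2-IP1/Eu-anti-IP1 Ab, 10 min RT; TR-FRET 665/620 ratio and 620 channel; AC50 via Hill.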
HPGD inh = inhibitors of human 15-hydroxyprostaglandin dehydrogenase (HPGD) | purified HPGD, NADH fluorescence kinetic, PGE2 substrate | Potency, µM, most hits filed as inhibitors | P15428 | actives 4.3% (n = 150,000); active = well fitted inhibition curve with a large enough effect, not every such curve was filed as active; inconclusive = small, poorly fitted or top-dose-only effect, or another doubt; inactive = no such curve, though single readings can be large or run the other way
Target sequence (P15428 whole entry, looked up): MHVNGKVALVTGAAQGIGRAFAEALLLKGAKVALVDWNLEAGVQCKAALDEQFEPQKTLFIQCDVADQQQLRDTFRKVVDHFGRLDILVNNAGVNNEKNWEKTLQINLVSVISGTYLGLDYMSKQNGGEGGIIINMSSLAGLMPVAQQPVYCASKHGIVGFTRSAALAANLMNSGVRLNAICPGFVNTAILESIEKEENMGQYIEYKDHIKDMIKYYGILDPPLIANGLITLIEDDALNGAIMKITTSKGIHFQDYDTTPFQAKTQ
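NADH formation kinetics: reaction with 30 uM PGE2 and 1 mM NAD+ (final), 20 nM enzyme, Tris-HCl pH 8 with Tween 20, after 15 min compound preincubation at room temperature. Fluorescence change, last versus first of five reads.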
HttQ103 aggreg = inhibitors of mutant huntingtin aggregate formation in PC12 cells; PC12 HttQ103-GFP aggregates, Acumen cytometry, 40 h; Potency, µM (top dose mostly 46.1 µM), most hits filed as inhibitors; actives 1.1% (n = 220,000); AID 1688; note: nearly all actives have a fitted effect of over 60% in size
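Ecdysone-promoter PC12 model expressing HTT exon 1 Q103 fused to GFP, induced by tebufenozide at 100 nM final. Compounds titrated; aggregates sized 1–25 µm scored on a 488 nm laser cytometer.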
HTT ATP protect = Huntington cell model cytoprotection by ATP luminescence | AID 1471 | Potency, µM (titrated, usually from 56.4 µM), actives largely listed as activators | PC12 HTT-Q103 induced, cytoprotection, ATP luminescence, 40 h | actives 0.14% (n = 230,000); note: nearly all actives have a fitted effect of over 45% in size
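PC12 cells stably carrying ecdysone-inducible Htt exon 1 (Q103)–GFP were induced with 100 nM tebufenozide (final) alongside library compounds in a dose series. Cytoprotection was scored as retained ATP by ATPlite luminescence.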
IMPase inh = cell-permeable inhibitors of inositol monophosphatase (IMPase) | inhibition (IP1 accumulation), % at 46.1 µM | 120,000 tested, under 10 active | CHO-M1 cells, IP1 accumulation, HTRF TR-FRET ratio; active = well fitted curve in the direction sought with a large enough effect in the signal ratio, not every such curve was filed as active; inconclusive = small, poorly fitted or top-dose-only effect, or a change in a side signal; inactive = no such curve, though single readings can be large or run the other way; the % refers to the signal ratio;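 note: cells stimulated with carbachol in lithium chloride buffer; higher means more IMPase inhibition seen as more IP1 and lower FRET ratio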
Target sequence (P97697 whole entry, looked up): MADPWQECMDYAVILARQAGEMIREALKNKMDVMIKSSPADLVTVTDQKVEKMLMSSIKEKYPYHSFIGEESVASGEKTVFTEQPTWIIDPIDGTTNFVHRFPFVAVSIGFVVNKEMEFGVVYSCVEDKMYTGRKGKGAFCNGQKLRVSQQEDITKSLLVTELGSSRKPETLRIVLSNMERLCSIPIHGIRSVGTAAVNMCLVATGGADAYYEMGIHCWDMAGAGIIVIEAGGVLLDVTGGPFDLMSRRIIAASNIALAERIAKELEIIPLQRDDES
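Cellular IMPase inhibition is scored as a rise in cytosolic IP1, detected by competitive TR-FRET between d2-labelled IP1 and a europium anti-IP1 antibody. M1-expressing CHO cells were stimulated with carbachol for 30 min at 37C, with lithium (50 mM LiCl) present in the buffer.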
Hits are given with their value; . = inactive; ? = inconclusive; / = not tested or not shown; [ ] = dose if it differs, or a comment. Unless noted, calls come from the whole dose curve; as a rule, active = well fitted curve in the direction sought with a large enough effect; inconclusive = small, poorly fitted or top-dose-only effect, or another doubt; inactive = no such curve, though single readings can be large; an effect the other way counts as inactive or inconclusive.

SMILES | ALDH1A1 inh | IMPase Li inh | HPGD inh | HttQ103 aggreg | HTT ATP protect | IMPase inh
O=S(=O)(NCc1ccco1)c1cnc(Cl)c(Br)c1 | 22.4µM | . | . | . | / | /
CC(C)CCCC(C)C1CCC2C3CC=C4CC(O)CCC4(C)C3CCC12C (stereo not drawn) | . | . | . | / | .[1.9 µM] | .
CCSC1=C(C#N)C2(CCCCC2)C(C#N)=C(N)N1 | 10µM | . | . | ? | .[10 µM] | .
C[C@@]1(C(=O)O)NCCc2cc(O)c(O)cc21 | ? | . | ? | / | . | .
Cc1ccc(N2C(=O)[C@@H]3[C@H](C2=O)[C@H]2C=C(C(=O)c4ccccc4)C=CN2[C@@H]3C(=O)c2ccc(Cl)cc2)cc1 | 25.1µM | . | 39.8µM | . | .[10 µM] | /
CC1(C)CC(=O)C2=C(C1)OC(N)=C(C#N)C2c1cccs1 (stereo not drawn) | 22µM | . | / | .[9.22 µM] | .[10 µM] | /
O=C(NC(=S)Nc1ccc2c(c1)OCO2)c1ccc(Cl)cc1 | 14.1µM | . | . | . | / | /
Cn1c(=O)c2c(ncn2CC(=O)Nc2nnc(Cc3ccccc3)s2)n(C)c1=O | . | . | . | . | . | .
CCCN=Cc1c(CCC)[nH]n(-c2nc3ccccc3s2)c1=O | 14µM | . | . | . | . | .
COc1ccc(-c2c3c(=O)n(C)c(=O)n(C)c3c3c(-c4cccc(C)c4)nc4ccccc4n23)cc1 | / | / | / | / | / | .
Cc1nn(-c2ccccc2)c(OC(=O)c2ccc(Br)cc2)c1S(=O)(=O)c1ccccc1 | / | / | / | / | / | .
O=C(/C=C/c1ccco1)Nc1cccnc1Cl | / | / | / | .[9.22 µM] | .[10 µM] | /
Cn1c(SCC(=O)Nc2sc3c(c2C#N)CCC3)nnc1C1COc2ccccc2O1 (stereo not drawn) | . | . | . | . | .[10 µM] | .
O=C(O)c1[nH]c2ccc([N+](=O)[O-])cc2c1-c1ccccc1 | / | / | / | .[9.22 µM] | .[10 µM] | /
O=C(Nc1cc(-c2nc3ccccc3o2)ccc1Cl)c1ccc(Br)o1 | / | / | / | / | / | .
CCCCn1c(SCC(=O)c2ccc(OC)cc2OC)nc2cc(S(N)(=O)=O)ccc21 | 7.1µM | . | . | . | .[0.074 µM] | .
COc1ccc(-c2noc(=O)n2CC(=O)N2CCC(Cc3ccccc3)CC2)cc1 | 25µM | . | / | .[9.22 µM] | .[10 µM] | /
COCCn1c(=O)c(-c2cc(F)cc(F)c2)nc2cnc(Oc3ccc(OC)cc3)nc21 | . | . | . | / | . | /
CN1CCN(c2nc(-c3cccnc3)nc3ccccc23)CC1 | . | . | . | . | . | .
CC(=O)c1cccc(NC(=O)c2ccc(NS(C)(=O)=O)cc2)c1 | . | . | 13µM | . | .[10 µM] | .
CN1CCN(Cc2nc3ccccc3c(=O)n2Cc2nc(-c3ccc([N+](=O)[O-])cc3)cs2)CC1 | 13µM | / | / | ? | .[10 µM] | .
CO/N=C/CC(=O)c1ccc(-c2ccccc2)cc1 | ? | . | / | .[9.22 µM] | .[1.9 µM] | /
Cc1ccc(S(=O)(=O)c2c(C)nn(-c3ccccc3)c2OC(=O)c2ccccc2F)cc1 | / | / | / | / | / | .
COc1ccc(NC(=O)CCCn2c(=O)c3sccc3n(Cc3cccc(C)c3)c2=O)cc1 | 2µM | . | . | . | .[10 µM] | .
N#C/C(=C\c1ccccc1OCc1ccc(C(=O)O)cc1)C(=O)Nc1ccc(O)cc1 | 5.6µM | . | / | . | . | /
SMILES | ALDH1A1 inh | IMPase Li inh | HPGD inh | HttQ103 aggreg | HTT ATP protect | IMPase inh
Cc1ccc(/C=C/C(=O)N2CCN(c3cccc(C(F)(F)F)c3)CC2)cc1 | . | . | . | . | .[10 µM] | .
O=C(Oc1ccc(C(=S)N2CCOCC2)cc1Br)c1ccccc1F | 25.1µM | . | 31.6µM | . | / | /
CC(C)C[C@@H](NC(=O)[C@H](Cc1ccccc1)NC(=O)c1cnccn1)B(O)O | / | / | / | . | . | /
COc1ccc(S(=O)(=O)Nc2ccccc2C(=O)Nc2nc(-c3ccc(F)cc3)cs2)cc1OC | ? | . | ? | 10µM | ? | /
O=C(CS(=O)(=O)c1ccccc1)NC1CCCCC1 | . | . | / | . | .[10 µM] | /
COC(=O)C/C=C\[C@@H](C)[C@@H](/C=N\O[C@@H](C)c1cn([C@H](CO)Cc2ccccc2)nn1)NS(=O)(=O)c1ccc(C)cc1 | .[13.5 µM] | / | / | / | .[10 µM] | /
Cc1cc(/C=C(\C#N)C(=O)Nc2ccc(F)cc2)c(C)n1-c1ccc(N2CCOCC2)c([N+](=O)[O-])c1 | 15.8µM | . | . | . | . | .
NC(N)=N/N=C\c1ccc(O)c(C(=O)O)c1 | ? | . | ? | / | .[10 µM] | /
O=C(/C=C/c1ccc(N2CCCCC2)c([N+](=O)[O-])c1)c1ccc(O)cc1 | 25.1µM | . | / | 17.8µM | .[10 µM] | /
Cc1ccc(C(=O)O/N=C\c2ccc(N3CCOCC3)c([N+](=O)[O-])c2)cc1 | 2.24µM | . | . | . | . | .
C=C(C)COc1ccc(-c2n[nH]c(C)c2-c2ccc(Br)cc2)c(O)c1 | ? | . | ? | 7.9µM | . | .
COc1ccc(OCC(=O)N2CCN(C(=O)c3cccc4ccccc34)CC2)cc1 | ? | . | . | . | . | .
CCC1CCC(C(=O)NNC(=O)c2cc(-c3ccco3)[nH]n2)CC1 (stereo not drawn) | . | . | / | . | . | /
Cc1noc(C)c1-c1nc(NCCN2CCOCC2)c2ccccc2n1 | . | . | / | / | . | /
CCCS(=O)(=O)c1nnnn1-c1cccc(OC)c1 | 1.4µM | . | 22µM | 3.5µM | . | .
CCCC(=O)NCCc1c(I)[nH]c2ccc(OC)cc12 | 20µM | . | / | / | . | /
O=C(c1cccc(C(F)(F)F)c1)N1CCN(c2cc(=O)[nH]nc2-c2ccccc2)CC1 | 2.99µM | . | . | . | . | .
O=C(CN1CCCN(S(=O)(=O)c2ccc(Br)cc2)CC1)Nc1ccc2c(c1)OCO2 | 11µM | . | . | . | .[1.9 µM] | .
OCC1OC(n2cnc3c(=S)nc[nH]c32)C(O)C1O (stereo not drawn) | ? | . | . | . | . | /
CCCC(=O)N1CCN(c2ccc(NC(=O)c3ccc([N+](=O)[O-])o3)cc2Cl)CC1 | 17.8µM | . | / | ? | ? | /
CC(C)=NOc1cc(NC(=O)CCl)cc([N+](=O)[O-])c1 | 0.18µM | . | . | 3.2µM | / | /
Cc1cc2oc3c(c(=O)c2cc1C)C(c1ccc(C(C)C)cc1)N(CCCN1CCOCC1)C3=O (stereo not drawn) | 4µM | . | . | . | . | /
Cc1nc(NCCO)c2nc(-c3ccccc3)n(CCN(C)C)c2n1 | ? | . | ? | / | . | /
O=C(NN=C1CCCC1)c1[nH]c2ccc(Br)cc2c1-c1ccccc1 | 18µM | / | / | .[9.22 µM] | .[10 µM] | /
COCCN1C(=O)N[C@@H](c2cccc(C(F)(F)F)c2)C(C(C)=O)=C1C | . | . | . | / | . | /
SMILES | ALDH1A1 inh | IMPase Li inh | HPGD inh | HttQ103 aggreg | HTT ATP protect | IMPase inh
CCC(=O)N1CCc2cc(S(=O)(=O)Nc3cc(C)ccc3OC)ccc21 | / | / | / | / | / | .
O=C(Nc1nc(-c2ccccn2)cs1)C1COc2ccccc2O1 (stereo not drawn) | . | . | . | . | . | .
Cc1nc(-c2ccc(NS(C)(=O)=O)cc2)cs1 | . | . | 15.8µM | . | .[0.074 µM] | .
O=C1CN(C(=O)c2ccccc2F)c2ccccc2N1 | . | . | . | ? | . | .
Cn1c(=O)c(-c2ccc(Cl)cc2)nc2cnc(N3CCNCC3)nc21 | ? | . | / | / | . | /
CCCCNN | .[13.5 µM] | . | . | / | .[10 µM] | /
CCCc1ccc(C2Sc3ccccc3NC3=C2C(=O)c2ccccc23)cc1 (stereo not drawn) | / | / | / | / | / | .
CC(=O)c1ccc(-n2c(CCC(=O)O)ccc2-c2cccs2)cc1 | 3.5µM | . | . | . | . | .
C=CCN=c1scc(-c2ccco2)n1/N=C/c1ccc(O)c(O)c1O | / | / | / | .[9.22 µM] | .[10 µM] | /
